# Measured values: article PMC11066047
# Tests used:
# [1] = target: Ribosome-associated molecular chaperone SSB1 (UniProt P11484); experiment: cross-link between two proteins; affinity purification or IP with mass spectrometry; cross-linking mass spectrometry
# [2] = target: ATP synthase subunit f, mitochondrial (UniProt Q06405); experiment: cross-link between two proteins; cross-linking mass spectrometry
# [3] = target: ATP-dependent molecular chaperone HSC82 (UniProt P15108); experiment: cross-link between two proteins; affinity purification or IP with mass spectrometry; cross-linking mass spectrometry
# Heat shock protein STI1 = Heat shock protein STI1 (UniProt P15705); experiment: as above
# [4] = target: 26S proteasome regulatory subunit RPN7 (UniProt Q06103); experiment: cross-link between two proteins; cross-linking mass spectrometry
# [5] = target: Large ribosomal subunit protein eL22A (UniProt P05749); experiment: as above
# [6] = target: Large ribosomal subunit protein uL3 (UniProt P14126); experiment: as above
# [7] = target: Protein transport protein SSS1 (UniProt P35179); experiment: cross-link between two proteins; affinity purification or IP with mass spectrometry; cross-linking mass spectrometry
# [8] = target: ATP synthase subunit gamma, mitochondrial (UniProt P38077); experiment: cross-link between two proteins; cross-linking mass spectrometry
# [9] = target: 26S proteasome regulatory subunit 8 homolog (UniProt Q01939); experiment: as above
# [10] = target: 26S proteasome regulatory subunit RPN3 (UniProt P40016); experiment: as above
# [11] = target: ATP synthase subunit 5, mitochondrial (UniProt P09457); experiment: as above
# [12] = target: ATP synthase subunit H, mitochondrial (UniProt Q12349); experiment: as above
# [13] = target: ATP synthase subunit d, mitochondrial (UniProt P30902); experiment: as above
# [14] = target: ATP synthase subunit K, mitochondrial (UniProt P81451); experiment: as above
# [15] = target: ATP-dependent RNA helicase HAS1 (UniProt Q03532); experiment: as above
# [16] = target: Large ribosomal subunit protein eL13B (UniProt P40212); experiment: as above
# [17] = target: Casein kinase II subunit beta (UniProt P43639); experiment: as above
# Sequence of Ribosome-associated molecular chaperone SSB1 (P11484 whole entry): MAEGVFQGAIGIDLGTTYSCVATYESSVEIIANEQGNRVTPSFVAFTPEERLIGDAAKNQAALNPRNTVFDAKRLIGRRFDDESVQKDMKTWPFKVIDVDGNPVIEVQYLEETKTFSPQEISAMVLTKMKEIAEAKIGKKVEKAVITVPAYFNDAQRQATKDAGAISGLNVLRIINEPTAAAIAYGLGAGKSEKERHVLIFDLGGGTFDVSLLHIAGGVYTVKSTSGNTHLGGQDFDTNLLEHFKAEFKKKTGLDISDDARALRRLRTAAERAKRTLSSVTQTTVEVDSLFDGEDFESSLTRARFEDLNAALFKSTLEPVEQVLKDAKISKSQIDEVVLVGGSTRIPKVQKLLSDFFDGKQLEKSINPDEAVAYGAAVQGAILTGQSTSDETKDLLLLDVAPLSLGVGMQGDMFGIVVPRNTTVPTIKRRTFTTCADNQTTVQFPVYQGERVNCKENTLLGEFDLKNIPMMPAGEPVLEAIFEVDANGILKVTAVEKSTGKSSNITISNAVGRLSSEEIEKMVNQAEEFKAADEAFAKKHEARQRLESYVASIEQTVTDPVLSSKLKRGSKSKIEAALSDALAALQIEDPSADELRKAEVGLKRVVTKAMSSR
# Sequence of Nucleolar protein 16, P40007 (P40007 whole entry): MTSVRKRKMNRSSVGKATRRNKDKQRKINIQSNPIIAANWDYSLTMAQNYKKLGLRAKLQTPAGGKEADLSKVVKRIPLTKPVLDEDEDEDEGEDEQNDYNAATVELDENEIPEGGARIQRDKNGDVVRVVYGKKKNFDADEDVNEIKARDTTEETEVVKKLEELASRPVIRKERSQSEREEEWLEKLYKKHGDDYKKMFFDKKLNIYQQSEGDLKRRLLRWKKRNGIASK
# Sequence of ATP-dependent RNA helicase HAS1 (Q03532 whole entry): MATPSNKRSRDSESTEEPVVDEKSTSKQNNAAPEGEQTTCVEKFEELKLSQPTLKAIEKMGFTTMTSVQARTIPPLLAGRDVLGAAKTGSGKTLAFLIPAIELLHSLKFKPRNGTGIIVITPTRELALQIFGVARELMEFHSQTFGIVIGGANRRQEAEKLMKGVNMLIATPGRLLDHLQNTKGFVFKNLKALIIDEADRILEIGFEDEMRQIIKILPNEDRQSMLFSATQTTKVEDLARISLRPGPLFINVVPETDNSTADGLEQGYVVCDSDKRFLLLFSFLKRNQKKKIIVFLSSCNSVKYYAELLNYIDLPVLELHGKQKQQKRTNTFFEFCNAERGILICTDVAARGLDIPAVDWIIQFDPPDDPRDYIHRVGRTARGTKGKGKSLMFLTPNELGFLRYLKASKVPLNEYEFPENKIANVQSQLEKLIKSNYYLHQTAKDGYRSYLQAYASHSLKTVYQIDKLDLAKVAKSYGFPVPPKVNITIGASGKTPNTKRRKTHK
# Sequence of 26S proteasome regulatory subunit RPN3 (P40016 whole entry): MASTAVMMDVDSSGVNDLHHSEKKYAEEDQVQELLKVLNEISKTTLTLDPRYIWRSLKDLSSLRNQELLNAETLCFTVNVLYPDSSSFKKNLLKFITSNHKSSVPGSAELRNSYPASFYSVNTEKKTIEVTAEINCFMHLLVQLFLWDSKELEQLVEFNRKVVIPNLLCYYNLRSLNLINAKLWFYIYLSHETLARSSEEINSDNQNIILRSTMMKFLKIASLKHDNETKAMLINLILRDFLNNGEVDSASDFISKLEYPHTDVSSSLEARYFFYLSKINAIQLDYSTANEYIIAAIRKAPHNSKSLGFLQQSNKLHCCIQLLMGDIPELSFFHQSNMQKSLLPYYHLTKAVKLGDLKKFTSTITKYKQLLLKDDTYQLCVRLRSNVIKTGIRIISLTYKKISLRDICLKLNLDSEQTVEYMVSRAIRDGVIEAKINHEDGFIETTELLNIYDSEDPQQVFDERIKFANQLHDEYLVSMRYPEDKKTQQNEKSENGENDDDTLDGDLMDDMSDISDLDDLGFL
# Sequence of Protein transport protein SSS1 (P35179 whole entry): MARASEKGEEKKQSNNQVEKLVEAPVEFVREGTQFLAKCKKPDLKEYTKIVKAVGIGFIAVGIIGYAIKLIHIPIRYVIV
# Sequence of ATP synthase subunit K, mitochondrial (P81451 whole entry): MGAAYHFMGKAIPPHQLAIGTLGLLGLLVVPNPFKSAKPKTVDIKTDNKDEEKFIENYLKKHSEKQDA
# Sequence of Large ribosomal subunit protein eL22A (P05749 whole entry): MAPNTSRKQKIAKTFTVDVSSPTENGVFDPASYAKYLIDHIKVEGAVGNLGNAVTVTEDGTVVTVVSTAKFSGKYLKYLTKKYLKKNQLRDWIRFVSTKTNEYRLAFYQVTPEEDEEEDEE
# Sequence of Large ribosomal subunit protein uL3 (P14126 whole entry): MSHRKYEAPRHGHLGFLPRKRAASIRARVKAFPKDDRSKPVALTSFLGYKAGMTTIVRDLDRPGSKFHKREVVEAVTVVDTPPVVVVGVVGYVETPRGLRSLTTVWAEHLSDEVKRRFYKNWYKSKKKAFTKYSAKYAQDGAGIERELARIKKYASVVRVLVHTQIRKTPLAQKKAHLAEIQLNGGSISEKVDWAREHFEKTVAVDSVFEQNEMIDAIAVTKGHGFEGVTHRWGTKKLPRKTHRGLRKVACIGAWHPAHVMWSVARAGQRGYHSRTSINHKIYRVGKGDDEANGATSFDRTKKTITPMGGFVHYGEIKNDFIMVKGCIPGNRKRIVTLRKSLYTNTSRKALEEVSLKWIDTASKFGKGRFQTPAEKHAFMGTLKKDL
# Sequence of ATP-dependent molecular chaperone HSC82, P15108 (P15108 whole entry): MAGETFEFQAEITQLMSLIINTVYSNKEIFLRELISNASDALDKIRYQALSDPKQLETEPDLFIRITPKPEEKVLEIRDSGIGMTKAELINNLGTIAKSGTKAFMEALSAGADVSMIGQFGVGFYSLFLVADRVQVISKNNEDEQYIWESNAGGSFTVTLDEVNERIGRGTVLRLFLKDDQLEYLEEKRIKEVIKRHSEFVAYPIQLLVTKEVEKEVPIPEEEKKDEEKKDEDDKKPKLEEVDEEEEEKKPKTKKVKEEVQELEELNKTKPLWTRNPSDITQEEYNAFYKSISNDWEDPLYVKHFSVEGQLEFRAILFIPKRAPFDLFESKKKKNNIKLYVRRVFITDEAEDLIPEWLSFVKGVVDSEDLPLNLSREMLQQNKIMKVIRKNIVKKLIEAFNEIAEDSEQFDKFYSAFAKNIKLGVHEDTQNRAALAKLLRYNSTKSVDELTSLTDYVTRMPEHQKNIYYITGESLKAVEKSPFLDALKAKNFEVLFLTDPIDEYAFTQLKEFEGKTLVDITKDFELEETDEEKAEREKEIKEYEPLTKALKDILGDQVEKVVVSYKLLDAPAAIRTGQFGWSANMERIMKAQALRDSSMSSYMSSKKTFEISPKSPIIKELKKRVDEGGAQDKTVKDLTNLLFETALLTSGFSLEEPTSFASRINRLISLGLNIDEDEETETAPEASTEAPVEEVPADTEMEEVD
# Sequence of ATP-dependent molecular chaperone HSC82 (P15108 whole entry): as above
# Sequence of 26S proteasome regulatory subunit RPN7 (Q06103 whole entry): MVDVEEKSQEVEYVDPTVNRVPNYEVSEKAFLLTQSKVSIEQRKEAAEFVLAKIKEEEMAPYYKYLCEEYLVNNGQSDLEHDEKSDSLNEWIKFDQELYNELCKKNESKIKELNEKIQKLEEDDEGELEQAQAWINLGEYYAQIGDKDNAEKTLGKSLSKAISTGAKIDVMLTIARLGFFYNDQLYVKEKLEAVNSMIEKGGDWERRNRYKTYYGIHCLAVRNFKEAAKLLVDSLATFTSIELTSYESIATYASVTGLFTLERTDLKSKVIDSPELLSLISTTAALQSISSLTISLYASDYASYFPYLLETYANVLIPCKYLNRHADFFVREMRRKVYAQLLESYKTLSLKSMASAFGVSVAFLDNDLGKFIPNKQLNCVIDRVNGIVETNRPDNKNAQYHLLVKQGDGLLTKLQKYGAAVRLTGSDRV
# Sequence of ATP synthase subunit H, mitochondrial (Q12349 whole entry): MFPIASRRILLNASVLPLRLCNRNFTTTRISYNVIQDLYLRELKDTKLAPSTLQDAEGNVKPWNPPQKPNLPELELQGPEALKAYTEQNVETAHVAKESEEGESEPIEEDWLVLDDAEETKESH
# Sequence of ATP synthase subunit 5, mitochondrial (P09457 whole entry): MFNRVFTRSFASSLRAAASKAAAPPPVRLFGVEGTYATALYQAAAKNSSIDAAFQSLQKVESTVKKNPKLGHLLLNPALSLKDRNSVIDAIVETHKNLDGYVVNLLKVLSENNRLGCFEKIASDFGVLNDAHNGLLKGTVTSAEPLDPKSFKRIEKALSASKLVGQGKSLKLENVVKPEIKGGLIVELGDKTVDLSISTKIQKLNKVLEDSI
# Sequence of ATP synthase subunit f, mitochondrial (Q06405 whole entry): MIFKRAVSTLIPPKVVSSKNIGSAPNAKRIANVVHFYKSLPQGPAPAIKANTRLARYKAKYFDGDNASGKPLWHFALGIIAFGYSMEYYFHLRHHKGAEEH
substance,measurement,setting,value
"Polyadenylate-binding protein, cytoplasmic and nuclear, P04147",listed as a hit,[1],yes
"ATP synthase subunit d, mitochondrial, P30902",listed as a hit,[2],yes
"ATP-dependent molecular chaperone HSP82, P02829",listed as a hit,[3],yes
"ATP-dependent molecular chaperone HSC82, P15108",listed as a hit,Heat shock protein STI1,yes
"26S proteasome complex subunit SEM1, O94742",listed as a hit,[4],yes
"Large ribosomal subunit protein eL24A, P04449",listed as a hit,[5],yes
same,listed as a hit,[6],yes
same,listed as a hit,[1],yes
"Enolase 1, P00924",listed as a hit,[1],yes
"Protein transport protein SEC61, P32915",listed as a hit,[7],yes
"ATP synthase subunit epsilon, mitochondrial, P21306",listed as a hit,[8],yes
"26S proteasome regulatory subunit 4 homolog, P40327",listed as a hit,[9],yes
"26S proteasome regulatory subunit RPN12, P32496",listed as a hit,[10],yes
"ATP synthase subunit 4, mitochondrial, P05626",listed as a hit,[11],yes
same,listed as a hit,[12],yes
same,listed as a hit,[13],yes
"ATP synthase subunit e, mitochondrial, P81449",listed as a hit,[14],yes
"Proteasome-interacting protein CIC1, P38779",listed as a hit,[15],yes
"Nucleolar protein 16, P40007",listed as a hit,[15],yes
same,listed as a hit,[16],yes
"Casein kinase II subunit alpha, P15790",listed as a hit,[17],yes
